Records with an inconclusive call do not appear. A call without a number means that no potency is given here. Calls of active or inactive are those of the source. Calls come from the whole dose curve; as a rule, active = well fitted cell-killing curve with a large enough effect; inconclusive = small, poorly fitted or top-dose-only effect, or effect the other way; inactive = no such curve, though single readings can be large or run the other way.
experiment: Quantitative High-Throughput drug screen in 47 multiple myeloma cell lines against the NCATS MIPE library collection: OCIMY1_PLB cell viability assay (AID 1918979); conditions: OCI-MY1 myeloma viability, CellTiter-Glo ATP, 48 h; series mostly up to 45.8 µM; note: nearly all actives have a fitted effect of over 35% in size
Outline: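 500 cells/well per myeloma line exposed to pinned MIPE 4.0 compounds for 48 h at 37 °C, 5% CO2. Viability read as ATP by CellTiter-Glo luminescence, normalised to DMSO-only (100%) and media-only (0%) wells.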
Potency is the fitted concentration of half-maximal effect.

Question: Which Potency does the source give for `CCCC[N+]1(C)[C@H]2CC(OC(=O)[C@H](CO)c3ccccc3)C[C@H]1[C@H]1O[C@H]12` (stereo partly specified) here?
Answer: inactive

Question: With `CCOC(=O)c1cncn1[C@H](C)c1ccccc1` as the molecule, how does the Potency read?
Answer: inactive

Question: With `N#C[C@H](O[C@@H]1O[C@H](CO[C@@H]2O[C@H](CO)[C@H](O)[C@H](O)[C@H]2O)[C@H](O)[C@H](O)[C@H]1O)c1ccccc1` as the molecule, how does the Potency read?
Answer: 20900 nM (active)

Question: For `CC1(N2CCC(n3c([C@@H]4CCCNC4)nc4ccccc43)CC2)CCCCCCC1`, which Potency is on record?
Answer: 20900 nM (active)

Question: Which Potency does the source give for `CN(C)NC(=O)CCC(=O)O` here?
Answer: inactive

Question: For `O=c1[nH]c2ccccc2n1C1CCN(Cc2ccc(-c3[nH]c4cc5ncnc5cc4nc3-c3ccccc3)cc2)CC1`, which Potency is on record?
Answer: 18700 nM (active)

Question: Which Potency does the source give for `CC(C)N(CCNC(=O)CN1CCCC1=O)C(C)C` here?
Answer: inactive

Question: With `C[C@@H]1[C@H](O)[C@@H](C)C=CC=CCCC=CC=CC=CC=C[C@H](O[C@H]2O[C@@H](C)[C@H](O)[C@@H](N)[C@@H]2O)CC2O[C@](O)(C[C@@H](O)[C@H](O)CC[C@@H](O)C[C@@H](O)C[C@@H](O)CC(=O)O[C@H]1C)C[C@H](O)[C@H]2C(=O)O` as the molecule, how does the Potency read?
Answer: inactive

Question: For `CN[C@@H]1Cc2cccc3[nH]c(=O)n(c23)C1`, which Potency is on record?
Answer: inactive

Question: Which Potency does the source give for `CC(=Cc1csc(C)n1)[C@@H]1C[C@H]2O[C@@H]2CCC[C@H](C)[C@@H](O)[C@@H](C)C(=O)C(C)(C)[C@@H](O)CC(=O)O1` here?
Answer: inactive

Question: With `Clc1ccccc1C(c1ccccc1)(c1ccccc1)n1cccn1` as the molecule, how does the Potency read?
Answer: inactive

Question: With `C[C@@H]1CC[C@H]2[C@@H](C)C(=O)O[C@@H]3O[C@@]4(C)CC[C@H]1[C@]32OO4` as the molecule, how does the Potency read?
Answer: inactive

Question: With `Cc1[nH]nc2ccc(-c3cncc(OC[C@@H](N)Cc4c[nH]c5ccccc45)c3)cc12` as the molecule, how does the Potency read?
Answer: 1870 nM (active)

Question: Which Potency does the source give for `C[C@@H]1O[C@@H](O[C@@H]2C=C3CC[C@@H]4[C@@H](CC[C@]5(C)[C@H](c6ccc(=O)oc6)CC[C@@]45O)[C@@]3(C)CC2)[C@H](O)[C@H](O)[C@H]1O` here?
Answer: 16.6 nM (active)

Question: With `CC[C@@]1(O)C(=O)OCc2c1cc1n(c2=O)Cc2cc3ccccc3nc2-1` as the molecule, how does the Potency read?
Answer: 418 nM (active)

Question: With `NC1=NC(=O)N2CC12` (stereo unspecified) as the molecule, how does the Potency read?
Answer: inactive

Question: With `C[C@]12Cc3cn[nH]c3C[C@@H]1CC[C@@H]1[C@H]2CC[C@@]2(C)[C@H]1CC[C@]2(C)O` as the molecule, how does the Potency read?
Answer: inactive

Question: For `CC1=C(O)C(=O)C=C2C1=CC=C1[C@@]2(C)CC[C@@]2(C)[C@@H]3C[C@](C)(C(=O)O)CC[C@]3(C)CC[C@]12C`, which Potency is on record?
Answer: 833 nM (active)

Question: With `CC=C(C)C(=O)O[C@H]1C(C)=C2[C@@H]3OC(=O)[C@@](C)(O)[C@@]3(O)[C@@H](OC(=O)CCC)C[C@](C)(OC(C)=O)[C@@H]2[C@@H]1OC(=O)CCCCCCC` as the molecule, how does the Potency read?
Answer: 105 nM (active)

Question: Which Potency does the source give for `COCC1(CO)C(=O)C2CCN1CC2` (stereo unspecified) here?
Answer: 2090 nM (active)

Question: With `CN1CCN(c2ccc([N+](=O)[O-])c3no[n+]([O-])c23)CC1` as the molecule, how does the Potency read?
Answer: 26400 nM (active)

Question: Which Potency does the source give for `C[C@]12CCC(=O)C(O)=C1CC[C@@H]1[C@H]3CCC(=O)[C@@]3(C)CC[C@@H]12` here?
Answer: inactive

Question: For `COc1cc([C@@H]2c3cc4c(cc3[C@@H](O)C3COC(=O)C32)OCO4)cc(OC)c1O` (stereo partly specified), which Potency is on record?
Answer: 41.8 nM (active)

Question: For `COc1ccc2c(c1)[C@]13CCCCC1C(C2)N(C)CC3` (stereo partly specified), which Potency is on record?
Answer: inactive

Question: For `CC(N[C@H]1C[C@H]1c1ccccc1)c1ccc2c(c1)OCCO2` (stereo partly specified), which Potency is on record?
Answer: inactive

Question: Which Potency does the source give for `C#CC1(O)CCC2C3CCC4=CC(=O)CCC4(C)C3CCC21C` (stereo unspecified) here?
Answer: inactive

Question: For `C[C@]12COC(=O)C[C@@H]1CC[C@@H]1[C@H]2CC[C@@]2(C)[C@H]1CC[C@]2(C)O`, which Potency is on record?
Answer: inactive

Question: With `C#C[C@]1(O)C=C[C@@H]2[C@@H]3CCC4=CC(=O)CC[C@@H]4[C@H]3CC[C@@]21CC` as the molecule, how does the Potency read?
Answer: inactive

Question: For `CCOP(=O)(OCC)C(C)NC(=O)N(CCCl)N=O` (stereo unspecified), which Potency is on record?
Answer: inactive

Question: With `CSCC[C@@H](NC(=O)[C@@H](Cc1ccccc1)NC(=O)CNC(=O)CNC(=O)[C@@H](N)Cc1ccc(O)cc1)C(=O)O` as the molecule, how does the Potency read?
Answer: inactive

Question: Which Potency does the source give for `CCC(=O)OC1CCC2C3CCC4=CC(=O)CC[C@@]4(C)C3CC[C@]12C` (stereo partly specified) here?
Answer: inactive

Question: For `CCc1c(C(=O)C(N)=O)c2c(OCC(=O)O)cccc2n1Cc1ccccc1`, which Potency is on record?
Answer: inactive

Question: Which Potency does the source give for `C=C[C@@H]1CN2CCC1C[C@H]2[C@H](O)c1ccnc2ccccc12` (stereo partly specified) here?
Answer: inactive

Question: Which Potency does the source give for `CCN1CCN(C(=O)Cc2ccc(Nc3ncc(F)c(Nc4ccc(C(=O)Nc5ccccc5Cl)cc4)n3)cc2)CC1` here?
Answer: 7430 nM (active)

Question: For `O=C(O)CNC(=O)c1c(O)c2ccccc2n(Cc2ccccc2)c1=O`, which Potency is on record?
Answer: inactive

Question: For `COc1ccc2c(c1)CN(C)CC2c1ccc(Cl)c(Cl)c1` (stereo unspecified), which Potency is on record?
Answer: inactive
